PubChem BioAssay (NCI)
The panel holds about 83,000 compounds, 20% with a hit somewhere; the sample as a whole holds those more often.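 Negative percent growth values reflect cell death: -40 means 40% of the cells present at the start died, and -100 means all died.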 Unmarked numbers belong to inactive results. The source made the active and inactive calls. Rule for the calls: active = growth percent below 10; inactive = the rest.

The compounds below were run on MDA-MB-435 melanoma (assay: NCI-60 one-dose screen, 48 h (100 = growth as untreated, 0 = no growth, -100 = all killed)). Details: 10 µM unless noted.

Compound | growth
C=C(C)[C@@H]1CC[C@]2(COC(=O)c3cccnc3)CC[C@]3(C)[C@H](CC[C@@H]4[C@@]5(C)CCCN(C(=O)c6cccnc6)C(C)(C)[C@@H]5CC[C@]43C)[C@@H]12 | 38.3%
C=C1C(=O)O[C@H]2[C@H]1CC/C(CNC(=O)/C=C/c1cc(OC)c(OC)c(OC)c1)=C\CC[C@@]1(C)O[C@@H]21 | -60.3% (active)
O=S(=O)(c1ccc(NCSc2nc3ccccc3s2)cc1)c1ccc(NCSc2nc3ccccc3s2)cc1 | 112%
COc1ccc(S(=O)(=O)Oc2ccc(-c3sc4cc(OS(=O)(=O)c5ccc(OC)cc5)ccc4c3C(=O)c3ccc(OCCN4CCCCC4)cc3)cc2)cc1 | 105%
Nc1nc(N)c2c(n1)NC(c1cccc(Nc3ccnc4cc(C(F)(F)F)ccc34)c1)CC(c1ccc(Cl)cc1)=N2 (stereo not given) | -24.8% (active)
COC(=O)[C@H]1Cc2c([nH]c3ccccc23)[C@H](c2ccc3c(c2)OCO3)N1 | 101%
[2H]C([2H])([2H])Oc1c(F)cccc1/C=C/C(=O)/C=C(O)/C=C/c1cccc(F)c1OC([2H])([2H])[2H] | 94.9%
C=C(C)[C@@H]1CCC[C@]2(C(=O)OC)CC[C@]3(C)[C@@H](CC[C@@H]4[C@@]5(C)CCCNC(C)(C)[C@@H]5CC[C@]43C)[C@@H]12 | 92.9%
O=C(Nc1ncc(Cc2ccccc2)s1)c1ccc2c(c1)OCCO2 | -4.27% (active)
COc1ccc(-c2cc(-c3ccc(Nc4nc(Nc5ccc(Cl)cc5)nc(Nc5ccc(Cl)cc5)n4)cc3)no2)cc1 | 71.3%
